Laboratory results from PubChem BioAssay AID489018 (Southern Research Specialized Biocontainment Screening …, 2010).
Among all 2,300 compounds or so, about 350 (15%) were called active. The list is a sample of the results. Potency and affinity values are given separately. Unmarked numbers belong to inactive results. The rule behind the calls is not given here.

experiment: HepG2 cell cytotoxicity, dose response, cytotoxicity control for non-replicating M. tuberculosis project (AID 489018); settings: series mostly up to 20 µM; viability: at the top concentration;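 note: HepG2 human liver cells; 100% = vehicle-treated cells and 0% = background signal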

Structure (SMILES) | viability
O=C(COc1ccc(-c2ccccc2)cc1)Nc1cccnc1 | 100%
O=C(COc1ccc(Nc2ccccc2)cc1)OCC(=O)N1CCCCC1 | 102%
CCn1nnc(NC(=O)c2sc3ccccc3c2Cl)n1 | 92.3%
O=C(Nc1nccs1)c1sc2ccccc2c1Cl | 80.8%
CCCc1ccc(OCc2ccc(C(=O)N/N=C/c3cccnc3)o2)cc1 | 85.4%
O=C(Nc1ccc(Cl)c(Cl)c1)O/N=C/c1ccncc1 | 105%
O=C(COc1ccccc1)NNc1nc2ccccc2s1 | 105%
CC(C)(C)/C(O)=C/c1nc2ccccc2oc1=O | 100%
O=C(N/N=C/c1cc([N+](=O)[O-])ccc1O)C1CCCCC1 | 75.8%
Cc1ccc(-c2ccc(/C=N/NC(=O)CN3CCCC3)o2)cc1Cl | 117% [at 5 µM]
Nc1ccc2nc3c(c(Cl)c2c1)CCCC3 | 86%
CCOC(=O)c1cnc(Nc2nc3ccccc3o2)nc1CSC(=S)N1CCCCC1 | 99.8% [at 5 µM]
Oc1ccccc1/C=N/Nc1nc2ccccc2o1 | 71.9% [at 5 µM]
O=C(OCCCOC(=O)c1ccc([N+](=O)[O-])o1)c1ccc([N+](=O)[O-])o1 | 95.3%
Cc1ccc2oc(=O)c3cc(C(=O)NCCCN4CCCCCC4)sc3c2c1 | 97.4%
O=C1Nc2cc(C(=O)NCCCN3CCOCC3)ccc2S/C1=C/c1cccc(Cl)c1 | 74.6%
CN1C(=O)/C(=C/c2cccc(Cl)c2)Sc2ccc(C(=O)N3CCCC3)cc21 | 80.6%
COc1cccc(/C=C2\SC(=S)N(CCC(=O)N3CCCCC3)C2=O)c1 | 71.2%
Cc1ccc(/C=N/NC(=O)C2COc3ccccc3O2)s1 (stereo unspecified) | 77.9%
Cc1ccnc(NC(=O)c2cc3ccccc3o2)c1 | 78.3%
CC(C)(C)C(=O)/C=C/Nc1ccccc1O | 98.5%
O=C(OCC(=O)N1CCN(c2ccccc2)CC1)c1ccc(Cl)cc1[N+](=O)[O-] | 93.7%
COc1cc(NCCC(=O)c2cccs2)c(OC)cc1Cl | 95.9%
COC(=O)C1=C(N)OC2=C(C(=O)CC(C)(C)C2)C1c1cccnc1 (stereo unspecified) | 106%

Structure (SMILES) | viability
CCOC(=O)CNC(=O)CNC(=O)c1nn(-c2ccc(OC)c(Cl)c2)c(=O)c2ccccc12 | 93.9%
Cc1cc(Cl)cc(C)c1OCCCCn1ccnc1 | 91.2%
CCCCn1c(=O)c(C(=O)Nc2ncccc2C)c(O)c2ccccc21 | 71.7%
C=CCn1c(=O)c(C(=O)Nc2cccnc2)c(O)c2ccccc21 | 92.8% [at 5 µM]
CCn1c(=O)c(C(=O)Nc2ncccc2C)c(O)c2ccccc21 | 75.3%
CCCCn1c(=O)c(C(=O)Nc2nnc(C(C)C)s2)c(O)c2ccccc21 | 106%
CCCCCCn1c(=O)c(C(=O)Nc2nnc(C)s2)c(O)c2ccccc21 | 99.1%
Cc1cccnc1NC(=O)c1c(O)c2ccccc2n(C)c1=O | 93.5% [at 5 µM]
Cc1cccc(NCc2ccc([N+](=O)[O-])s2)c1 | 93.2%
c1coc(CNc2nc(N3CCCCC3)nc3ccccc23)c1 | 93.1% [at 5 µM]
Cc1ccc(NC(=O)COC(=O)C2=COCCO2)c([N+](=O)[O-])c1 | 106%
Cn1c(NC(=O)c2ccccc2)nc2ccccc21 | 87.3% [at 5 µM]
COc1ccc2c(c1)sc(=N)n2C | 110% [at 5 µM]
Cc1ccc2c(c1)c(C1=c3ccccc3=NC1=O)c(O)n2C | 85.1%
COc1ccc(COc2cccc(C=O)c2)cc1 | 96%
COc1ccc(C(=O)OCn2nnc3ccccc3c2=O)cc1[N+](=O)[O-] | 112% [at 5 µM]
COc1ccc(C(=O)C2CCCN(C(=O)c3ccc(CSC)o3)C2)cc1F (stereo unspecified) | 101%
O=C(N/N=C/c1ccc[nH]1)c1ccncc1 | 97.8%
CCOC(=O)CC(=O)Nc1ccc(C(=O)OCC)cc1 | 96.9%
C/C(=N\Nc1nc2ccccc2[nH]1)c1cc2ccccc2o1 | 89.5% [at 5 µM]
Cc1cc(N/N=C/c2ccccc2[N+](=O)[O-])nc(-n2nc(C)cc2C)n1 | 82.7% [at 5 µM]
COc1cc(Cl)cc(/C=N/NC(N)=O)c1O | 103% [at 5 µM]
O=C(NNc1nc2ccccc2s1)Nc1ccc(F)cc1 | 95%
O=C(N/N=C/C=C/c1ccccc1[N+](=O)[O-])c1ccncc1 | 95.8%

Structure (SMILES) | viability
O=C(N/N=C/c1cccc([N+](=O)[O-])c1O)c1cccs1 | 90%
NC(N)=N/N=C/c1cccc([N+](=O)[O-])c1O | 99.4%
CCc1nnc(NC(=O)c2cc3ccccc3oc2=O)s1 | 111% [at 5 µM]
Cn1c(=O)[nH]c(=O)c2c1nc([N+](=O)[O-])n2Cc1ccccc1 | 75.2% [at 5 µM]
C=CCc1cc(Cl)ccc1OCCCn1ccnc1 | 90.9%
COc1ccc(C2(O)CCN(CC(=O)Nc3nc(-c4ccccc4)cs3)CC2)cc1 | 74.6%
Cc1onc(-c2ccccc2Cl)c1C(=O)O/N=C(\N)c1ccc([N+](=O)[O-])o1 | 82.2%
CCC(CC)COC(=O)C(C#N)c1nc2ccccc2nc1N1CCN(CC)CC1 (stereo unspecified) | 80.2%
NCCOc1ccc(C23CC4CC(CC(C4)C2)C3)cc1 | 92.4%
O=c1[nH]c2ccccc2c2oc(CCl)nc12 | 105% [at 5 µM]
N=C1/C(=C/c2ccc(OC(=O)c3ccco3)cc2)C(=O)N=C2SC=CN12 | 98.9%
COC(=O)CN(C#N)c1nc(N(C)C)nc(N(C)C)n1 | 101%
O=C(N/N=C/c1ccc(O)cc1)c1cccc(C(F)(F)F)c1 | 95.1%
O=C(Nc1nnc(C2=COCCO2)o1)c1cccc(C(F)(F)F)c1 | 74.1%
COc1cccc(CN2CCC(N(CCc3ccccc3)Cc3ccccc3)CC2)c1OC | 73.7%
OCC#CCSc1nnc(-c2ccc(Br)cc2)o1 | 98.8%
COc1cccc(COC(=O)CCNC(=O)c2ccc(Br)cc2)c1OC | 101% [at 5 µM]
CCOC(=O)COc1ccc(C(=O)Nc2cccc(Cl)c2C)cc1 | 90.5%
O=C(NNC1=Nc2ccccc2SC1)c1ccc(F)cc1 | 80.8%
O=C(Nc1nnc(-c2ccco2)o1)c1ccc(Cl)s1 | 100% [at 5 µM]
O=C(Nc1nnc(-c2ccc(Br)cc2)o1)c1ccco1 | 90.6%
CCOc1cc(-c2nnc(NC(=O)c3ccco3)o2)cc(OCC)c1OCC | 71.3%
CCOc1ccc(OCCSc2ccc(S(=O)(=O)N3CCN(C)CC3)cn2)cc1 | 96.9% [at 5 µM]
COC(=O)c1ccc(Sc2nnnn2-c2ccccc2)c([N+](=O)[O-])c1 | 98.1%

Structure (SMILES) | viability
FC(F)c1nnc2ccc(Cl)nn12 | 116%
O=C(N/N=C/c1ccc([N+](=O)[O-])s1)c1cccnc1 | 70.9%
O=C(COc1ccccc1)Nc1nnc(-c2ccc3c(c2)CCCC3)o1 | 101%
Cc1cc(Cl)ccc1OCC(=O)NNC(=O)c1cnccn1 | 100% [at 5 µM]
O=C(N/N=C\c1ccc([N+](=O)[O-])s1)c1cncc(Br)c1 | 86.6% [at 5 µM]
Cc1c(C(=O)N(C)C)sc2nc(-c3ccccn3)[nH]c(=O)c12 | 105% [at 5 µM]
CN(C)CCCNc1nc2sc3c(c2c(=O)n1CCc1ccccc1)CCCCC3 | 86.3% [at 5 µM]
CN(C)CCCn1c(=O)n(C2CCCCC2)c(=O)c2c3c(sc21)CCCCC3 | 75.5%
Cn1c(O)c(C(=Nc2ccccc2)SCc2ccccc2Cl)c(=O)n(C)c1=O | 75%
C=CCOc1ccc(CNCCO)cc1OCC | 104%
CCc1cc(OCCCCNCc2ccccc2)ccc1Cl | 97.5%
C/C(=N/Nc1ccnc2cc(Cl)ccc12)c1ccc(N)cc1 | 74.7%
CC1CCN(C(=O)COC(=O)c2cc3ccccc3cc2O)CC1 | 93.4%
CCc1c(C)c2ccc(OCC(=O)OC)cc2oc1=O | 99%
COc1n[nH]c(C(=O)Nc2cc(F)ccc2C)c1[N+](=O)[O-] | 75.7%
Cc1cc(C)cc(OCC(=O)N/N=C/c2ccc([N+](=O)[O-])o2)c1 | 92%
Cc1cccc(NC(=O)c2ccc([N+](=O)[O-])o2)c1C | 95%
O=[N+]([O-])c1ccc(/C=N/NS(=O)(=O)c2ccc(Cl)cc2)o1 | 103%
COc1ccc(C(=O)NCC(=O)N/N=C/c2ccc([N+](=O)[O-])o2)cc1OC | 91.9%
Nc1nonc1C(=O)N/N=C/c1ccc([N+](=O)[O-])o1 | 82.7%
Cc1cc(C(=O)N/N=C/c2ccc([N+](=O)[O-])o2)c(C)o1 | 88.4%
Cc1ccccc1NC(=O)c1ccc([N+](=O)[O-])o1 | 102% [at 5 µM]
O=C(Nc1ccccc1)c1cc2ccccc2o1 | 85.3%
CN1C(c2ccccc2)CC(=NO)CC1c1ccccc1 (stereo unspecified) | 108%

Structure (SMILES) | viability
COc1ccccc1NC(=O)c1cnc(SC)nc1 | 118%
O=C(CC(=O)c1cc(Cl)ccc1O)c1ccccc1 | 102% [at 5 µM]
COc1ccc(-c2noc(-c3cc4ccccc4oc3=O)n2)cc1 | 100%
O=C(N/N=C/c1ccc(Br)s1)c1ccccc1[N+](=O)[O-] | 90.1%
CCc1nnc(N/N=C/c2ccc(-c3ccc([N+](=O)[O-])cc3)o2)n1N | 95.3%
Cc1ccc(OCC(=O)N/N=C/c2ccc([N+](=O)[O-])o2)cc1 | 95.7%
O=C(N/N=C\c1ccc([N+](=O)[O-])o1)C1COc2ccccc2O1 (stereo unspecified) | 101%
CCCCCCCC(=O)N/N=C/c1ccc([N+](=O)[O-])o1 | 97.7%
O=C(N/N=C\c1ccc([N+](=O)[O-])o1)c1cncc(Br)c1 | 109% [at 5 µM]
O=C(N/N=C/c1ccc([N+](=O)[O-])o1)c1sc2ccccc2c1Cl | 78.8%
COc1ccccc1OCC(=O)N/N=C/C=C/c1ccc([N+](=O)[O-])o1 | 93.9%
Cc1nonc1C(=O)N/N=C/c1ccc([N+](=O)[O-])o1 | 96.3%
Brc1c(-c2ccc3c(c2)OCO3)nc2ncccn12 | 86.5% [at 5 µM]
O=C(Nc1ccc(N2CCN(C(=O)c3ccco3)CC2)c(Cl)c1)c1cccs1 | 72%
COC(=O)c1ccccc1Sc1ncnc2onc(C)c12 | 113%
Cc1c(Cl)cccc1-c1ccc(CNCc2ccccn2)o1 | 94.3%
N#Cc1nc(-c2ccc(OCc3ccccc3)cc2)oc1NCCCn1ccnc1 | 77.7%
CCOC(=O)C(C)Oc1cc(Cl)c(C=O)cc1OC (stereo unspecified) | 94.7%
N/N=C(/Cc1nc2ccccc2[nH]1)c1ccc([N+](=O)[O-])cc1 | 96.1%
O=C(Nc1cc(C(F)(F)F)ccc1-n1cncn1)c1ccc([N+](=O)[O-])o1 | 103%
